Assay [1] concerns the target human Adenosine A2a Receptor (AdoRA2a), ADORA2A (gene 135) (UniProt P29274). As to the kind of experiment: NVS_GPCR_hAdoRA2a: NovaScreen (NVS) G Protein-Coupled Receptor Assay for human Adenosine A2a Receptor (AdoRA2a) (AID 2283256). In short, it runs like this:
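Compounds screened in duplicate at 25 uM, with actives followed up in concentration series, for displacement of a radioligand from HEK293-derived receptor protein. Bound counts read by filter scintillation at 1.5 hours, DMSO as baseline.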

In assay [2] the target is human Adrenergic, Alpha 2A Receptor (Adra2A), ADRA2A (gene 150) (UniProt P08913). Nature of the assay: NVS_GPCR_hAdra2A: NovaScreen (NVS) G Protein-Coupled Receptor Assay for human Adrenergic, Alpha 2A Receptor (Adra2A) (AID 2283257). Put shortly: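 Displacement of a specific radioligand from HT29 membrane protein was counted by filter scintillation after 1 h. Compounds were screened in duplicate at 25 uM, and actives were retested in concentration series. Fitting was positive-direction against DMSO.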

Assay [3] has as its target human Dopamine Receptor D4.4 (DRD4.4), DRD4 (gene 1815) (UniProt P21917). Nature of the assay: NVS_GPCR_hDRD4.4: NovaScreen (NVS) G Protein-Coupled Receptor Assay for human Dopamine Receptor D4.4 (DRD4.4) (AID 2283264). Put shortly: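 Filter-binding assay with a tritiated or iodinated ligand, cell-free receptor prepared from CHO, 1 hour. Loss of bound radioactivity versus DMSO; single 25 uM duplicate screen, then concentration-response for actives.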

Assay [4] addresses human Adrenergic, Alpha 2c Receptor (Adra2C), ADRA2C (gene 152) (UniProt P18825). Nature of the assay: NVS_GPCR_hAdra2C: NovaScreen (NVS) G Protein-Coupled Receptor Assay for human Adrenergic, Alpha 2c Receptor (Adra2C) (AID 2283259). On the procedure:
NVS_GPCR_hAdra2C is a biochemical, single-readout assay that uses extracted gene-proteins from SF9 in a cell-free assay. Measurements were taken 1 hour after chemical dosing in a 96-well plate.NVS_GPCR_hAdra2C is one of one assay component(s) measured or calculated from the NVS_GPCR_hAdra2C assay. It is designed to make measurements of radioligand binding, a form of binding reporter, as detected with scintillation counting signals by Filter-based radiodetection technology.Data from the assay component NVS_GPCR_hAdra2C was analyzed into 1 assay endpoint. This assay endpoint, NVS_GPCR_hAdra2C, was analyzed in the positive analysis fitting direction relative to DMSO as the negative control and baseline of activity. Using a type of binding reporter, loss-of-signal activity can be used to understand changes in the binding as they relate to the gene ADRA2C. Furthermore, this assay endpoint can be referred to as a primary readout, because the performed assay has only produced 1 assay endpoint. To generalize the intended target to other relatable targets, this assay endpoint is annotated to the gpcr intended target family, where the subfamily is rhodopsin-like receptor.
Binding assays used specific radioligands (tritiated, iodinated) with non-radioactive competitive displacement ligands in agonist or antagonist protocols (as indicated) and various reference compounds and inhibitors to titrate specific binding to receptors and transporters. Most enzyme assays (CYPs, kinases, phosphatases, proteases, HDACs) used recombinant protein and specific substrates (fluorescence mostly, some colorimetric and radioactive) and inhibitors, followed by a biochemical separation of substrate and product. All assays for the biochemical HTS were initially run in duplicate at a single concentration (10 uM for CYP450 assays and 25 uM for all others). […] Each assay was run with positive and negative controls, and concurrent controls on every plate. The follow-up (secondary) screen tested active chemical-pairs in concentration series, as well as a few additional assays not tested in the primary screen, some selected negative inactives, and several cases re-run in the concentration series for confirmatory purposes.

The target of assay [5] is Type-1 angiotensin II receptor (Homo sapiens) (UniProt P30556). Nature of the assay: NVS_GPCR_hAT1: NovaScreen (NVS) G Protein-Coupled Receptor Assay for human Angiotensin II receptor type 1 (AT1) (AID 2283263). Put shortly:
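Hits from a 25 uM duplicate screen (threshold e.g. 30% inhibition) were run in concentration-response with 50 uM top concentration. Displacement of specific radioligand from KAN-TS membrane preparations measured after 3 h by filter scintillation, DMSO as baseline.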

For assay [6], the target named is human Adrenergic, Beta 1 Receptor (Adrb1), ADRB1 (gene 153) (UniProt P08588). As to the kind of experiment: NVS_GPCR_hAdrb1: NovaScreen (NVS) G Protein-Coupled Receptor Assay for human Adrenergic, Beta 1 Receptor (Adrb1) (AID 2283258). In short, it runs like this: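 Membranes/protein extracted from human neuroepithelioma cells, radioligand competition binding read by filtration and scintillation 2 h post-dose. Single 25 uM duplicate screen, then concentration-response follow-up; DMSO as negative control.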

Assay [7] deals with human Adrenergic, Beta 3 Receptor (Adrb3), ADRB3 (gene 155) (UniProt P13945). Nature of the assay: NVS_GPCR_hAdrb3: NovaScreen (NVS) G Protein-Coupled Receptor Assay for human Adrenergic, Beta 3 Receptor (Adrb3) (AID 2283262). In short, it runs like this:
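A cell-free filter binding assay read by scintillation counting, with displacement of a specific radioligand measured after 1 hour. The receptor source was SK-N-MC extracts (cells pretreated with isoproterenol and 8-bromo-cAMP). Compounds were first tested at 25 uM in duplicate and then in concentration series.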

Assay [8] concerns the target Beta-2 adrenergic receptor (Homo sapiens) (UniProt P07550). Nature of the assay: NVS_GPCR_hAdrb2: NovaScreen (NVS) G Protein-Coupled Receptor Assay for human Adrenergic, Beta 2 Receptor (Adrb2) (AID 2283261). Put shortly:
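Compounds screened in duplicate at 25 uM, then actives in concentration series. Human beta-2 receptor from CHO material, cell-free; radioligand displacement after 1 h measured by filtration and scintillation against DMSO baseline.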

The target of assay [9] is human Dopamine Receptor D2 (DRD2), DRD2 (gene 1813) (UniProt P14416). As to the kind of experiment: NVS_GPCR_hDRD2s: NovaScreen (NVS) G Protein-Coupled Receptor Assay for human Dopamine Receptor D2 (DRD2) (AID 2283266). In short, it runs like this: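 Test compound (25 uM, duplicate in the primary screen; concentration series at follow-up) competed with radioligand for human DRD2 in CHO-derived membrane protein. Filter-based scintillation counting was done 1.5 hours after dosing, with loss of signal analysed against DMSO.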

Assay [10] concerns the target human Endothelin Receptor Type A (ETA), EDNRA (gene 1909) (UniProt P25101). Nature of the assay: NVS_GPCR_hETA: NovaScreen (NVS) G Protein-Coupled Receptor Assay for human Endothelin Receptor Type A (ETA) (AID 2283265). In short, it runs like this: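 Binding of radioligand to membrane protein extracted from SH-SY5Y cells was read by filtration and scintillation after 3 h. Compounds were screened at 25 uM in duplicate, with hits followed up in singleton concentration series to 50 uM.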

Values joined by “and” are separate entries in the source; they are usually repeats but may differ in a detail not shown here. Equal entries are not always repeated. Inconclusive results are not listed. The source holds several records for some structures; these can differ, active in one and inactive in another. Active and inactive are the calls of the source. Rule for the calls: active = hit-call score of the fitted dose curve at least 0.9, where 1 is the maximum; inconclusive = response in the unintended direction; inactive = score below 0.9.

Sequence of Type-1 angiotensin II receptor (Homo sapiens) (P30556 whole entry, looked up): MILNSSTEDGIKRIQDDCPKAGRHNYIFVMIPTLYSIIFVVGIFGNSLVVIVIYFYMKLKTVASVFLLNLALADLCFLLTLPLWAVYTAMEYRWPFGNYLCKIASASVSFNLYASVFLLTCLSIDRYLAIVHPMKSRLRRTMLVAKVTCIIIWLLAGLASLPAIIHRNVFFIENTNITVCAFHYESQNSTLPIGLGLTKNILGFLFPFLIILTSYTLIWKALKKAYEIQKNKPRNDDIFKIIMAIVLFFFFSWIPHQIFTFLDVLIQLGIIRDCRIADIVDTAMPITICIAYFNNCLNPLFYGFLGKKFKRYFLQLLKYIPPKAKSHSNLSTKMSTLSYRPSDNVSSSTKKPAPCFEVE
Sequence of human Adrenergic, Alpha 2A Receptor (Adra2A), ADRA2A (gene 150) (P08913 whole entry, looked up): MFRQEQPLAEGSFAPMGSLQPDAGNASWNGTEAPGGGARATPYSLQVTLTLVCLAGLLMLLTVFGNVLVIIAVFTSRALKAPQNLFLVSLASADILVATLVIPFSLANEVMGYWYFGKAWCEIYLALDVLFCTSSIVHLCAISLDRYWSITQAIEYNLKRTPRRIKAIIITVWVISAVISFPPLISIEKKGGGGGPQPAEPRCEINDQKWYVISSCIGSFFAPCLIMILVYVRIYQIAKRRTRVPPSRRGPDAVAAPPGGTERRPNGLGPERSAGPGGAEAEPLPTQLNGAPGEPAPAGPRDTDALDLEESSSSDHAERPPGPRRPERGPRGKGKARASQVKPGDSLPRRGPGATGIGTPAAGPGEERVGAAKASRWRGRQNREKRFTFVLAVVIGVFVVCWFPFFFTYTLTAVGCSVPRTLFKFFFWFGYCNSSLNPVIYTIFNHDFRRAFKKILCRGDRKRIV
Sequence of human Adrenergic, Alpha 2c Receptor (Adra2C), ADRA2C (gene 152) (P18825 whole entry, looked up): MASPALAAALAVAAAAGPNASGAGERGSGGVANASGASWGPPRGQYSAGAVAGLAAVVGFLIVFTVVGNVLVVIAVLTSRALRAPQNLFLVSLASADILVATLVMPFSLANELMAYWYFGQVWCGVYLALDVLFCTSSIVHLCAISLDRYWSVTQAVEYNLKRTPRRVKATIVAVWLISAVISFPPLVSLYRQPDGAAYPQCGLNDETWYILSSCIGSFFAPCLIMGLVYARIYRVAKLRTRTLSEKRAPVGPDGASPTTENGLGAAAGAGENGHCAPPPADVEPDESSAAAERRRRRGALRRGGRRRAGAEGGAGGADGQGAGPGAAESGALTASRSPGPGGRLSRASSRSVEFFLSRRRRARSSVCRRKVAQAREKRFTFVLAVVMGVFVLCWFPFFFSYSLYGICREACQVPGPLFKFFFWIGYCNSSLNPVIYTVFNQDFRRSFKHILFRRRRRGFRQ
Sequence of human Dopamine Receptor D2 (DRD2), DRD2 (gene 1813) (P14416 whole entry, looked up): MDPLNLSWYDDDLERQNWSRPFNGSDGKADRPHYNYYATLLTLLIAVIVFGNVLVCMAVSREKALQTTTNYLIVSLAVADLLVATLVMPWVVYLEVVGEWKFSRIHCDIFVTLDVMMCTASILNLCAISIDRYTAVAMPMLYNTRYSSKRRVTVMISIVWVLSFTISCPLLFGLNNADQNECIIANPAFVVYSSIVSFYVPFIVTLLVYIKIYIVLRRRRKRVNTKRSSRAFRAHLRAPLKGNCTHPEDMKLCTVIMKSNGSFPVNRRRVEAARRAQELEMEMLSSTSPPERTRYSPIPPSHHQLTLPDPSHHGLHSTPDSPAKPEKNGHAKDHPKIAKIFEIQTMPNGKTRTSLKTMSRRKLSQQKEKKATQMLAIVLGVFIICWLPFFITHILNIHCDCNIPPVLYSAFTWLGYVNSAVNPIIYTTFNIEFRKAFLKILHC
Sequence of human Dopamine Receptor D4.4 (DRD4.4), DRD4 (gene 1815) (P21917 whole entry, looked up): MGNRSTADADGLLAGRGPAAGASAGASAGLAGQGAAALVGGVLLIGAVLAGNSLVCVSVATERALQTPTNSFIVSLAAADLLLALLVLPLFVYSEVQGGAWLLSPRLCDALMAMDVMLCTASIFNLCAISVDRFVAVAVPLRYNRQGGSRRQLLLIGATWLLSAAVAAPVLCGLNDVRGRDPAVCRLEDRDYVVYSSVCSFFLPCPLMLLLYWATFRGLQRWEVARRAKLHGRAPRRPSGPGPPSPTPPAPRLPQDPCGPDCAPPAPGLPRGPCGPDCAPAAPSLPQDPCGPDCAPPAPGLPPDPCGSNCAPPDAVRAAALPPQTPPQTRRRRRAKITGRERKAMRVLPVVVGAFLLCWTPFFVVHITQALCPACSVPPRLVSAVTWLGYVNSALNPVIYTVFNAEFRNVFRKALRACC
Sequence of human Adrenergic, Beta 1 Receptor (Adrb1), ADRB1 (gene 153) (P08588 whole entry, looked up): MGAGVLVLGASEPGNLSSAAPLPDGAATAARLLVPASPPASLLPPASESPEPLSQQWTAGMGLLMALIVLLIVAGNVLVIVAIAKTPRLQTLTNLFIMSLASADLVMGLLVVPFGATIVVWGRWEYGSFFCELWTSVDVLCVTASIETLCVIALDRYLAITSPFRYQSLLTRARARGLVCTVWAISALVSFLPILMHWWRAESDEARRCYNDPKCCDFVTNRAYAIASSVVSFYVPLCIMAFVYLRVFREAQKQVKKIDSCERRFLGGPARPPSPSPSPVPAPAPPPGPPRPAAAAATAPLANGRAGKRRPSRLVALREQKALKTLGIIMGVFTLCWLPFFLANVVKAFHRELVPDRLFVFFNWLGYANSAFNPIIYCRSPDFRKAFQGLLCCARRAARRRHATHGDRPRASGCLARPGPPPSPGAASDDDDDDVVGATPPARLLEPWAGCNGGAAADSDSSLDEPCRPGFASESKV
Sequence of human Adenosine A2a Receptor (AdoRA2a), ADORA2A (gene 135) (P29274 whole entry, looked up): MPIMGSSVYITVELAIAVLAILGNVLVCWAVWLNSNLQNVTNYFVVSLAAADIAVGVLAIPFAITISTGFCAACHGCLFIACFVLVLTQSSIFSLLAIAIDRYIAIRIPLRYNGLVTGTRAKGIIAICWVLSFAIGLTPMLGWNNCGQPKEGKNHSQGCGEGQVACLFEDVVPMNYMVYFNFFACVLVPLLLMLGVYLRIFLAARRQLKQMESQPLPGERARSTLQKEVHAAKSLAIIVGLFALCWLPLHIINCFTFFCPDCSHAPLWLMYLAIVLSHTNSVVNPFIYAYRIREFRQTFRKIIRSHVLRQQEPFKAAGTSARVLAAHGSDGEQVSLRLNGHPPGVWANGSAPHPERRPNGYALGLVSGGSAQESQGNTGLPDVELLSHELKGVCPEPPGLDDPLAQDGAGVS
Sequence of human Endothelin Receptor Type A (ETA), EDNRA (gene 1909) (P25101 whole entry, looked up): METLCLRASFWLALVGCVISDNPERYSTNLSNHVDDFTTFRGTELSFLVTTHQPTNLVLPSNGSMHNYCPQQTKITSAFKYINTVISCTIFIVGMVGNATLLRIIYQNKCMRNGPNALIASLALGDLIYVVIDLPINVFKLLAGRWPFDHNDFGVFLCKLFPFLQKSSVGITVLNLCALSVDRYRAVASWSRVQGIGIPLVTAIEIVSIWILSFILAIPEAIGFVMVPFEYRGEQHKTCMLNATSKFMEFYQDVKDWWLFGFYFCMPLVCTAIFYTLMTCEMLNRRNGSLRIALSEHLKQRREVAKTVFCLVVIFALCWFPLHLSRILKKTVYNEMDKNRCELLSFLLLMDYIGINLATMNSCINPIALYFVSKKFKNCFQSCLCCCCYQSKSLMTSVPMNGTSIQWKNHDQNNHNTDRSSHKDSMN
Sequence of Beta-2 adrenergic receptor (Homo sapiens) (P07550 whole entry, looked up): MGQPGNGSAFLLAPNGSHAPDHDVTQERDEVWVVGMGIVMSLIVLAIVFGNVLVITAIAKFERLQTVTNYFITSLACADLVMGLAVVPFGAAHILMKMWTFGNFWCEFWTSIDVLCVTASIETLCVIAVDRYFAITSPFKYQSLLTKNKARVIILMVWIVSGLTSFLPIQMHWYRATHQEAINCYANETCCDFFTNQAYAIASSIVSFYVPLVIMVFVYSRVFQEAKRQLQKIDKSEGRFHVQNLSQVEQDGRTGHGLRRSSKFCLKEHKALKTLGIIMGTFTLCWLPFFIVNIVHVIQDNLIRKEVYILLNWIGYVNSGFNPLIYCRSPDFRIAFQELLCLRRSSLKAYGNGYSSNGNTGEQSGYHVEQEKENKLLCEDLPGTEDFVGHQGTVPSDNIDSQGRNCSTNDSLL
Sequence of human Adrenergic, Beta 3 Receptor (Adrb3), ADRB3 (gene 155) (P13945 whole entry, looked up): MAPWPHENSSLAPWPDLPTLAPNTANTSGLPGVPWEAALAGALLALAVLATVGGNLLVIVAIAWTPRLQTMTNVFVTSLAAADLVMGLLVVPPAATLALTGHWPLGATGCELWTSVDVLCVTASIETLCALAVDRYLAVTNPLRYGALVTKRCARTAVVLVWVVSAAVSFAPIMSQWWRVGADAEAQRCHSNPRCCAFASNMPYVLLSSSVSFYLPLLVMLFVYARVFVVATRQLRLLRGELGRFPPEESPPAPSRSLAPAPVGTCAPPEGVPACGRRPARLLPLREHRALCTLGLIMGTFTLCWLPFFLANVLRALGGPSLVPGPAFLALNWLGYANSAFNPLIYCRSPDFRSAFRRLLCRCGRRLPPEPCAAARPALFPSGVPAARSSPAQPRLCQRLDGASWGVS

The AC50 is the midpoint of the concentration-response curve, whichever way the signal moves. For the compound `ClC1C(Cl)C(Cl)C(Cl)C(Cl)C1Cl` (stereo not drawn), the AC50 in [1] is 15.6 µM (active).
In the case of `CCOc1nc(NC)nc(NC(=O)NS(=O)(=O)c2ccccc2C(=O)OC)n1`, the result in assay [2] was inactive.
In the case of `CNC(=O)Oc1cccc(N=CN(C)C)c1`, in [3], the call was inactive.
As for `CCCN(CCOc1c(Cl)cc(Cl)cc1Cl)C(=O)n1ccnc1`, the AC50 in [4] was 4.96 µM (active).
Consider `N#Cc1c(Cl)c(Cl)c(Cl)c(C#N)c1Cl`, for which the compound was called inactive in [5].
For `CCC(C)(C)C(=O)OC1=C(c2ccc(Cl)cc2Cl)C(=O)OC12CCCCC2`, the compound was classed as inactive in assay [4].
For the compound `CC[C@H](C)[C@H]1O[C@]2(C=C[C@@H]1C)C[C@@H]1C[C@@H](C/C=C(\C)[C@@H](O[C@H]3C[C@H](OC)[C@@H](O[C@H]4C[C@H](OC)[C@@H](O)[C@H](C)O4)[C@H](C)O3)[C@@H](C)/C=C/C=C3\CO[C@@H]4[C@H](O)C(C)=C[C@@H](C(=O)O1)[C@]34O)O2` (tested in a mixture with another compound), the AC50 in assay [6] was 6.87 µM (active); in assay [4] it was 6.06 µM (active); in assay [5] it was 8.16 µM (active).
In the case of `O=C(Nc1ccccc1)Nc1cnns1`, the call in [1] was inactive. For the same compound, the AC50 in [4] is 4.96 µM (active).
Regarding `COP(=S)(OC)Oc1ccc([N+](=O)[O-])cc1`, the AC50 in [7] is 12.5 µM (active).
For the compound `COc1nn(CSP(=S)(OC)OC)c(=O)s1`, the AC50 in assay [8] was 6.74 µM (active).
With `O=C(O)C(F)(F)C(F)(F)C(F)(F)C(F)(F)C(F)(F)C(F)(F)C(F)(F)F`, in assay [1], the AC50 is 11 µM (active). The result in assay [4], in [5] and in assay [9] was inactive.
As for `OCCOc1ccccc1`, the compound was classed as inactive in assay [2].
On to `O=S(=O)(O)C(F)(F)C(F)(F)C(F)(F)C(F)(F)C(F)(F)C(F)(F)C(F)(F)C(F)(F)F`, for which the AC50 in assay [1] was 6.28 µM (active) [middle of 5 runs]; in assay [6] it was 37 µM (active) and 31.2 µM (active) and 29.9 µM (active); in assay [5] it was 49.6 µM (active); in assay [3], 25 µM (active) and 16.3 µM (active) and 24 µM (active); in [9], 7.24 µM (active). Also, the result in assay [5], in assay [3] and in assay [10] was inactive.
Regarding `CCCN(CCC)c1c([N+](=O)[O-])cc(C(F)(F)F)cc1[N+](=O)[O-]`, the compound was classed as inactive in assay [2].
`Oc1cc(Cl)ccc1Oc1ccc(Cl)cc1Cl`: the half-maximal activity concentration (AC50) in [6] is 37.5 µM (active); in [4], 6.8 µM (active). The call in assay [10] and in assay [9] was inactive.
For `CCOCN(C(=O)CCl)c1c(C)cccc1CC`, in [5], the outcome was inactive.
For `Oc1ccc(Cl)cc1Cc1ccccc1`, the AC50 is 25.2 µM (active) and 15.1 µM (active) in assay [1]; 33.3 µM (active) [middle of 5 runs] in [6]; 25.2 µM (active) [middle of 6 runs] in assay [4]; 25.2 µM (active) in assay [3]; 33.5 µM (active) [middle of 6 runs] in [9]. Besides, the call in assay [5] was inactive.
